PubChem BioAssay (NCATS)
Results filed as inconclusive are left out. Activity calls are given as the source filed them. The call rests on the fitted dose curve; in most records, active means well fitted curve in the direction sought with a large enough effect; inconclusive means small, poorly fitted or top-dose-only effect, or another doubt; inactive means no such curve, though single readings can be large; an effect the other way counts as inactive or inconclusive.

What was measured:
[1] = Quantitative High-Throughput drug screen in 47 multiple myeloma cell lines against the NCATS MIPE library collection: ARP1_JJKsccF8 cell viability assay (AID 1918928; further: nearly all actives have a fitted effect of over 40% in size; further: potency means the concentration at half of the fitted maximal effect)
Outline: (§1)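 Myeloma cells at 500 per well in 1536-well format treated with MIPE 4.0 library by pin transfer for 48 h at 37C, 5% CO2. Viability from ATP luminescence (CellTiter-Glo), normalized to DMSO (100%) and media-only (0%) wells.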

[2] = Quantitative High-Throughput drug screen in 47 multiple myeloma cell lines against the NCATS MIPE library collection: KMM1_JCRB cell viability assay (AID 1918960); further: nearly all actives have a fitted effect of over 30% in size; further: potency means the concentration at half of the fitted maximal effect
Outline: as §1

[3] = Quantitative High-Throughput drug screen in 47 multiple myeloma cell lines against the NCATS MIPE library collection: KHM11_PLB cell viability assay (AID 1918962); further: nearly all actives have a fitted effect of over 35% in size; further: potency means the concentration at half of the fitted maximal effect
Outline: (§2)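 Primary qHTS used for cherry-picking: cells at 500/well, library compounds for 48 h (37C, 5% CO2), luminescent ATP assay.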

[4] = Quantitative High-Throughput drug screen in 47 multiple myeloma cell lines against the NCATS MIPE library collection: JIM3_ECACC cell viability assay (AID 1918963; further: nearly all actives have a fitted effect of over 35% in size)
Outline: as §2

[5] = Quantitative High-Throughput drug screen in 47 multiple myeloma cell lines against the NCATS MIPE library collection: JIM1_ECACC cell viability assay (AID 1918964; further: potency means the concentration at half of the fitted maximal effect)
Outline: (§3)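 Inhibition of cell viability is measured here. Each line was plated at 500 cells per well, treated with MIPE 4.0 drugs, kept 48 hours at 37C, then assayed for ATP content by CellTiter-Glo luminescence.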

[6] = Quantitative High-Throughput drug screen in 47 multiple myeloma cell lines against the NCATS MIPE library collection: INA6_PLB cell viability assay (AID 1918965; further: nearly all actives have a fitted effect of over 55% in size; further: potency means the concentration at half of the fitted maximal effect)
Outline: (§4)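 We plated 500 myeloma cells per well, pinned in MIPE 4.0 compounds, and incubated for 48 hours at 37C. ATP was then quantified with CellTiter-Glo, with DMSO and media-only wells defining 100% and 0%.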

[7] = Quantitative High-Throughput drug screen in 47 multiple myeloma cell lines against the NCATS MIPE library collection: H1112_PLB cell viability assay (AID 1918967; further: nearly all actives have a fitted effect of over 30% in size; further: potency means the concentration at half of the fitted maximal effect)
Outline: as §3

[8] = Quantitative High-Throughput drug screen in 47 multiple myeloma cell lines against the NCATS MIPE library collection: KMS27_JCRB cell viability assay (AID 1918970); further: nearly all actives have a fitted effect of over 30% in size; further: potency means the concentration at half of the fitted maximal effect
Outline: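 Each line is seeded at 500 cells per well and treated with library compounds for 48 hours under 37 °C, 5% CO2. CellTiter-Glo is then added for 5 min at room temperature before median relative luminescence is recorded.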

[9] = Quantitative High-Throughput drug screen in 47 multiple myeloma cell lines against the NCATS MIPE library collection: KMS12BM_JCRB cell viability assay (AID 1918971); further: nearly all actives have a fitted effect of over 35% in size; further: potency means the concentration at half of the fitted maximal effect
Outline: as §4

[10] = Quantitative High-Throughput drug screen in 47 multiple myeloma cell lines against the NCATS MIPE library collection: KMS12PE_JCRB cell viability assay (AID 1918972); further: nearly all actives have a fitted effect of over 30% in size; further: potency means the concentration at half of the fitted maximal effect
Outline: as §4

[11] = Quantitative High-Throughput drug screen in 47 multiple myeloma cell lines against the NCATS MIPE library collection: KMS26_JCRB cell viability assay (AID 1918975); further: nearly all actives have a fitted effect of over 45% in size; further: potency means the concentration at half of the fitted maximal effect
Outline: as §4

[12] = Quantitative High-Throughput drug screen in 47 multiple myeloma cell lines against the NCATS MIPE library collection: NCIH929_DSMZ cell viability assay (AID 1918978); further: nearly all actives have a fitted effect of over 35% in size; further: potency means the concentration at half of the fitted maximal effect
Outline: (§5)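 Plated at 500 cells per well, myeloma lines received MIPE 4.0 compounds by pin tool. Following 48 h culture at 37 °C, CellTiter-Glo luminescence gave viability relative to DMSO and media-only controls.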

[13] = Quantitative High-Throughput drug screen in 47 multiple myeloma cell lines against the NCATS MIPE library collection: ARD_JJKsccE7 cell viability assay (AID 1918929; further: potency means the concentration at half of the fitted maximal effect)
Outline: as §3

[14] = Quantitative High-Throughput drug screen in 47 multiple myeloma cell lines against the NCATS MIPE library collection: Karpas620_DSMZ cell viability assay (AID 1918959); further: nearly all actives have a fitted effect of over 30% in size; further: potency means the concentration at half of the fitted maximal effect
Outline: as §2

[15] = Quantitative High-Throughput drug screen in 47 multiple myeloma cell lines against the NCATS MIPE library collection: Karpas25_ECACC cell viability assay (AID 1918968; further: nearly all actives have a fitted effect of over 35% in size; further: potency means the concentration at half of the fitted maximal effect)
Outline: as §3

[16] = Quantitative High-Throughput drug screen in 47 multiple myeloma cell lines against the NCATS MIPE library collection: JJN3_DSMZ cell viability assay (AID 1918966; further: nearly all actives have a fitted effect of over 50% in size; further: potency means the concentration at half of the fitted maximal effect)
Outline: as §3

[17] = Quantitative High-Throughput drug screen in 47 multiple myeloma cell lines against the NCATS MIPE library collection: KMS21BM_JCRB cell viability assay (AID 1918974); conditions: ATP luminescence, 48 h; viability: at 45.8 µM (top of the series) unless noted; further: potency means the concentration at half of the fitted maximal effect
Outline: as §3

[18] = Quantitative High-Throughput drug screen in 47 multiple myeloma cell lines against the NCATS MIPE library collection: MOLP8_DSMZ cell viability assay (AID 1918977); further: nearly all actives have a fitted effect of over 45% in size; further: potency means the concentration at half of the fitted maximal effect
Outline: as §5

[19] = Quantitative High-Throughput drug screen in 47 multiple myeloma cell lines against the NCATS MIPE library collection: KMS20_JCRB cell viability assay (AID 1918973); further: potency means the concentration at half of the fitted maximal effect; nearly all actives have a fitted effect of over 45% in size
Outline: as §3

[20] = Quantitative High-Throughput drug screen in 47 multiple myeloma cell lines against the NCATS MIPE library collection: MMM1_PLB cell viability assay (AID 1918976)
Outline: as §5

Measured: Potency

O=C(c1ccc(F)cc1)C1CCN(CCn2c(=O)[nH]c3ccccc3c2=O)CC1
active: [6] 20.9 µM
inactive: [1] | [2] | [3] | [4] | [5] | [7] | [8] | [9] | [10] | [11] | [12]

COc1ccccc1OCC(O)CN1CCN(CC(=O)Nc2c(C)cccc2C)CC1 (stereo unspecified)
inactive: [1] | [13] | [2] | [5] | [6] | [7] | [8] | [9] | [10] | [11]

CN(C)CCOC(c1ccccc1)c1ccccc1
inactive: [1] | [14] | [2] | [8] | [9] | [11]
active: [6] 10.5 µM | [15] 9.35 µM

Nc1nnc(-c2cccc(Cl)c2Cl)c(N)n1
active: [15] 20.9 µM | [12] 23.5 µM
inactive: [1] | [5] | [8] | [11]

CC(C)NCC(O)c1ccc(O)c(O)c1 (stereo unspecified)
inactive: [3] | [4] | [7]
active: [13] 5.9 µM | [14] 14.8 µM | [2] 2.64 µM | [5] 13.2 µM | [16] 20.9 µM | [15] 0.0418 µM | [8] 1.18 µM | [10] 5.26 µM | [17] 0.372 µM | [18] 23.5 µM

CN1CCN(CCCN2c3ccccc3Sc3ccc(Cl)cc32)CC1
active: [1] 20.9 µM | [13] 16.6 µM | [2] 16.6 µM | [5] 3.32 µM | [6] 14.8 µM | [16] 18.7 µM | [7] 20.9 µM | [15] 5.26 µM | [8] 16.6 µM | [9] 16.6 µM | [10] 8.33 µM | [19] 8.33 µM | [17] 6.62 µM | [11] 26.4 µM | [20] 26.4 µM | [12] 29.6 µM

CCOC(=O)C(C)(C)Oc1ccc(Cl)cc1
inactive: [1] | [2] | [3] | [6] | [16] | [8] | [10] | [18] | [12]
active: [15] 0.662 µM

CCN1CCCC1CNC(=O)c1cc(S(=O)(=O)CC)c(N)cc1OC (stereo unspecified)
active: [20] 5.26 µM
inactive: [1] | [2] | [5] | [6] | [16] | [7] | [15] | [8] | [10] | [11] | [18]

CC1COc2c(N3CCN(C)CC3)c(F)cc3c(=O)c(C(=O)O)cn1c23 (stereo unspecified)
inactive: [1] | [13] | [3] | [4] | [5] | [16] | [7] | [15] | [9] | [11] | [18] | [12]
active: [8] 18.7 µM | [17] 5.26 µM

CN1CCC(=C2c3ccccc3CC(=O)c3sccc32)CC1
inactive: [1] | [13] | [10] | [17] | [18]
active: [6] 8.33 µM | [7] 6.62 µM | [15] 7.43 µM | [12] 4.18 µM

CCOC(=O)Nc1ccc(NCc2ccc(F)cc2)nc1N
active: [13] 18.7 µM | [6] 14.8 µM | [8] 18.7 µM
inactive: [1] | [7] | [15] | [9] | [18]

CN(Cc1cnc2nc(N)nc(N)c2n1)c1ccc(C(=O)N[C@@H](CCC(=O)O)C(=O)O)cc1
active: [1] 0.0332 µM | [5] 0.0264 µM | [6] 0.0372 µM | [16] 0.0469 µM | [7] 0.0662 µM | [15] 1.18 µM | [8] 0.0296 µM | [9] 6.62 µM | [18] 6.62 µM | [12] 2.35 µM

Cn1ccc2cc3c(cc21)CCN3C(=O)Nc1cccnc1
inactive: [1]
active: [6] 14.8 µM | [7] 20.9 µM | [15] 20.9 µM | [10] 20.9 µM

CNCCCC12CCC(c3ccccc31)c1ccccc12
active: [1] 20.9 µM | [14] 26.4 µM | [2] 20.9 µM | [3] 26.4 µM | [6] 16.6 µM | [16] 20.9 µM | [7] 26.4 µM | [15] 23.5 µM | [8] 20.9 µM | [9] 23.5 µM | [10] 10.5 µM | [17] 11.8 µM | [11] 20.9 µM

CN1CCN(C2=Nc3cc(Cl)ccc3Nc3ccccc32)CC1
active: [2] 16.6 µM | [15] 26.4 µM
inactive: [1] | [5] | [8] | [9] | [11] | [18]

CN1C(C(=O)Nc2ccccn2)=C(O)c2ccccc2S1(=O)=O
inactive: [1] | [13] | [2] | [4] | [16] | [7] | [9] | [10] | [11] | [18] | [12]

CS(=O)(=O)CCNCc1ccc(-c2ccc3ncnc(Nc4ccc(OCc5cccc(F)c5)c(Cl)c4)c3c2)o1
active: [13] 6.62 µM | [14] 18.7 µM | [2] 13.2 µM | [3] 4.69 µM | [5] 6.62 µM | [6] 3.32 µM | [7] 0.0743 µM | [15] 0.372 µM | [8] 10.5 µM | [9] 20.9 µM | [10] 4.69 µM | [19] 1.48 µM | [17] 11.8 µM | [11] 16.6 µM | [18] 26.4 µM | [12] 0.264 µM
